Where “and” joins values, the source holds several entries; their conditions need not be identical. Equal values may be shown once. Results filed as inconclusive are left out. Unmarked numbers belong to inactive results. Calls of active or inactive are those of the source. The call rests on the fitted dose curve; in most records, active means well fitted inhibition curve with a large enough effect; inconclusive means small, poorly fitted or top-dose-only effect; inactive means flat fitted curve, though single readings scatter.
On the % scale 0 is the no-effect control and ±100 the full control effect; potency means the concentration at half of the fitted maximal effect.

In this test the test system is KB-3-1. Put plainly: Cytotoxic Profiling of Annotated Libraries Using Quantitative High-Throughput Screening (AID 1296008). Further: nearly all actives have a fitted effect of over 60% in size. Conditions: Five cell lines viability, CellTiter-Glo ATP luminescence, 48-72 h; max response: active compounds read low. An excerpt:
Cell-based phenotypic screening is a commonly used approach to discover biological pathways, novel drug targets, chemical probes and high-quality hit-to-lead molecules. Many hits identified from high-throughput screening campaign are ruled out through a series of follow-up potency, selectivity/specificity, and cytotoxicity assays. Prioritization of molecules with little or no cytotoxicity for a more in-depth downstream evaluation influence the future direction of projects, so cytotoxicity profiling of the screening libraries at early stage is essential for increasing the likelihood of candidate success. […] For the annotated library, we also examined the primary targets and mechanistic pathways regularly associated with cell death. To our knowledge, this is the first study to use high-throughput screening to profile large libraries for cytotoxicity assessment in both normal and cancer cell lines. In summary, the results generated here constitutes a valuable resource for the scientific community and provides insight on identifying cytotoxic compounds with particular mechanisms of action, and prioritizing compounds with suitable cytotoxicity profile for further evaluation.
A pintool (Kalypsys) was used to transfer 23 nL of compound solution to the 1536-well assay plates. After 48 or 72 hr incubation at 37 degree Celsius, 5% CO2 and 95% humidity, 2.5 uL of CellTiter-Glo (Promega) was dispensed into each well using a dispenser (Aspect Automation, St. Paul, MN) with solenoid valves (Lee Valves, Westbrook CT). Plates were left at room temperature for 10 min before imaging the ATP-coupled luminescence using a ViewLux microplate imager (PerkinElmer, Waltham, MA).
A general note: ATP-based viability assays read luminescence as a measure of living cells.
Turning to `CN1C[C@H](C(=O)N[C@]2(C)O[C@@]3(O)[C@@H]4CCCN4C(=O)[C@H](Cc4ccccc4)N3C2=O)C[C@@H]2c3cccc4[nH]cc(c34)C[C@H]21`, the max response is 0.239%.
On the same count and under the same terms, the same measure for `COC(=O)[C@H]1[C@H]2C[C@@H]3c4[nH]c5cc(OC)ccc5c4CCN3C[C@H]2C[C@@H](OC(=O)c2cc(OC)c(OC)c(OC)c2)[C@@H]1OC`: 21.8% and -5.12%; for `CN(C)[C@@H]1C(=O)C(C(N)=O)=C(O)[C@@]2(O)C(=O)C3=C(O)c4c(O)ccc(Cl)c4[C@@H](O)[C@H]3C[C@@H]12`: -3.68%.
On the same count and under the same terms, the same measure for `CNC1(C)C2CCC(C2)C1(C)C` (stereo not given): 0.165%; for `CC(C)NNC(=O)c1ccncc1`: -1.28%; for `CCCCOCCOCCOCc1cc2c(cc1CCC)OCO2`: -1.58% and -16.8%.
On the same count and under the same terms, the figure for `OCCN1CCN(CCCN2c3ccccc3C=Cc3ccccc32)CC1` is -12.9%; for `CCCCCN(CCCCC)C(=O)C(CCC(=O)O)NC(=O)c1ccc(Cl)c(Cl)c1` (stereo not given) it is -8.56%.
Turning to `CCCN1C[C@H](CSC)C[C@@H]2c3cccc4[nH]cc(c34)C[C@H]21`, the outcome was inactive and the max response is 9.69%.
`FC(F)(F)c1ccccc1-n1ccnc1`: the max response was 22%.
With `CCN1CCC[C@H]1CNC(=O)c1c(O)c(Cl)cc(Cl)c1OC`, the max response is -13.7%.
Same read-out and setting: the figure for `NC(=O)N1c2ccccc2C=Cc2ccccc21` is -5.38%; for `CCc1c(C)[nH]c2c1C(=O)C(CN1CCOCC1)CC2` (stereo not given) it is -8.21%.
On the same count and under the same terms, the figure for `O=C(O)CCCCCCCC(=O)O` is -3.68%; for `C[N+](C)(C)CCOC(N)=O` it is 27.4%.
Same read-out and setting: the figure for `Cc1ccc(/C(=C\CN2CCCC2)c2ccccn2)cc1` is 18.1%; for `CCC(=O)c1ccc2c(c1)N(CCCN(C)C)c1ccccc1S2` it is -0.0737%; for `CCCN(CCC)CCc1cccc2c1CC(=O)N2` it is -0.569%.
With `C[C@]12CCC(=O)C=C1CC[C@@H]1[C@@H]2CC[C@@]2(C)[C@H]1CC[C@]2(O)C(=O)CO`, the max response was -11.6%.
Still for that read-out and setting: the figure for `CC(=O)OC(C)C[N+](C)(C)C` (stereo not given) is 6%; for `CCCCCCCC/C=C\CCCCCCCC(=O)NCc1ccc(O)c(OC)c1` it is -3.68%.
With `CCO/C([O-])=N/c1c[n+](N2CCOCC2)no1`, the max response is -5.15%.
Same read-out and setting: the same measure for `CCNC(=O)N1CCN(CCCC(c2ccc(F)cc2)c2ccc(F)cc2)CC1`: -7.16%.
Still for that read-out and setting: the same measure for `Cc1nc2c([nH]1)c(=O)n(C)c(=O)n2Cc1ccco1`: 16.5%.
On the same count and under the same terms, the same measure for `CN(C)C/C=C(/c1ccc(Br)cc1)c1cccnc1`: -12.9%; for `c1cnc(N2CCN(Cc3ccc4c(c3)OCO4)CC2)nc1`: -6.36%; for `CC(C)(C)c1ccc(C(=O)CCCN2CCC(OC(c3ccccc3)c3ccccc3)CC2)cc1`: -0.417%.
For the compound `CC(N=C(NC#N)Nc1ccncc1)C(C)(C)C` (stereo not given), the max response was -0.411%.
With `CC(=O)[C@]1(O)Cc2c(O)c3c(c(O)c2[C@@H](O[C@H]2C[C@H](N)[C@H](O)[C@H](C)O2)C1)C(=O)c1ccccc1C3=O`, the Potency is 4.61 µM (active).
In the case of `CN=C(NC#N)NCCSCc1nc[nH]c1C`, the max response was -9.62%.
Take `C(=C\c1ccccc1)/CN1CCN(C(c2ccccc2)c2ccccc2)CC1`: the max response is 4.11%.
On the same count and under the same terms, the same measure for `CCN(CC)CCNC(=O)c1ccc(NC(C)=O)cc1`: 1.57%; for `O=C1CC2(CCCC2)CC(=O)N1CCCCN1CCN(c2ncccn2)CC1`: -1.42%.
On the same count and under the same terms, the same measure for `CC(C)(Oc1ccc(CCNC(=O)c2ccc(Cl)cc2)cc1)C(=O)O`: 2.41%.
Still for that read-out and setting: the figure for `CN1CCN(C2=Nc3ccccc3Oc3ccc(Cl)cc32)CC1` is 6.07%.
As for `COc1cc(Cc2cnc(N)nc2N)cc(OC)c1OC`, the max response was 8.08%.
On the same count and under the same terms, the figure for `NC(=O)c1cn(Cc2c(F)cccc2F)nn1` is -1.38%.
The same measure, in the same setting: the same measure for `CCN(CC)CCNC(=O)c1cc(S(C)(=O)=O)ccc1OC`: 6.27%.
On the same count and under the same terms, the figure for `NS(=O)(=O)c1cc2c(cc1Cl)NC(C1CC3C=CC1C3)NS2(=O)=O` (stereo not given) is -20.4%.

For the origin of these results see PubChem BioAssay (NCATS).
